Measured values taken from PubChem BioAssay AID602143 (Vanderbilt Specialized Chemistry Center, 2011).
Values joined by “and” are separate entries in the source; they are usually repeats but may differ in a detail not shown here. Equal entries are not always repeated. A number with no mark means an inactive call. Active and inactive are the calls of the source. No stated cut-off is given here; in the data, active means remaining activity below about 50%; inactive means the rest.

The molecules below were run against Phospholipase D2 (Homo sapiens) (UniProt O14939) (assay: PLD2 inhibitors in cells, cell-based, HEK293, single concentration (AID 602143;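 further: tested at 200 nM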)). Conditions: HEK293 cellular PLD2 activity, percent of control; stronger effect = lower value.
Chain of Phospholipase D2 (Homo sapiens) (O14939 whole entry, looked up): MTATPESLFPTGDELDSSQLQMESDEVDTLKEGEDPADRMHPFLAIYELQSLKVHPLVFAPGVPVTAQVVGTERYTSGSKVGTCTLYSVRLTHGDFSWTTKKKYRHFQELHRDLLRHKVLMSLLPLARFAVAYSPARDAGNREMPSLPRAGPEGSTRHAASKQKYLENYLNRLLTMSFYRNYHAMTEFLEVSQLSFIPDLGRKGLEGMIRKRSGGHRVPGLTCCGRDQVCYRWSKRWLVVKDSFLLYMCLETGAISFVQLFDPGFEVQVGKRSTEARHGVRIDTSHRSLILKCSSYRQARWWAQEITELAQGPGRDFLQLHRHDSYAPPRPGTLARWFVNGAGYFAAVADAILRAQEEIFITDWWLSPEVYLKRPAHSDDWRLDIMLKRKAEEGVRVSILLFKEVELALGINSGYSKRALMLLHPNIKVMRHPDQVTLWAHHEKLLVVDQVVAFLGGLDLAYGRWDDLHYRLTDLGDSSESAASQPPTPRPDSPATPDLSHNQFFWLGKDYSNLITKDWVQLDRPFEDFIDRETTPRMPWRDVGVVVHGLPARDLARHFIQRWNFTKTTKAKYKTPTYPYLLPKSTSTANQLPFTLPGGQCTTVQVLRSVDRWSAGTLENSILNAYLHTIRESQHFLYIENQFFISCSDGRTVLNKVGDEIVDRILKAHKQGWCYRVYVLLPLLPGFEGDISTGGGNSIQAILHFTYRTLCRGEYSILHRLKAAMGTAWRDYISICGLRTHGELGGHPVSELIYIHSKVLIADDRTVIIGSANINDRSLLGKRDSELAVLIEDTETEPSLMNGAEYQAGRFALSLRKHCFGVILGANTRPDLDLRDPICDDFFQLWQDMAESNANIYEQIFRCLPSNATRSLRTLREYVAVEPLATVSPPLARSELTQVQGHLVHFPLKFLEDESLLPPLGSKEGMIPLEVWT
Chain of Phospholipase D2 (Homo sapiens) (O14939 whole entry, looked up): as above

| SMILES | remaining activity |
| --- | --- |
| CCC(=O)N[C@@H](C)CN1CCC2(CC1)C(=O)NCN2c1ccccc1 | 95.3% |
| O=C(NCCN1CCC2(CC1)C(=O)NCN2c1ccc(F)cc1)c1cc2cc(F)ccc2[nH]1 | 14.3% (active) |
| O=C(c1cnc2ccccc2c1)N1CC(N2CCC3(CC2)C(=O)NCN3c2ccccc2)C1 | 70% |
| O=C(NCCN1CCC2(CC1)C(=O)NCN2c1ccc(F)c(F)c1)c1ccc(F)cc1 | 49.6% (active) |
| O=C(NCCCCCCN1CCC2(CC1)C(=O)NCN2c1ccccc1)c1cnc2ccccc2c1 | 127% |
| O=C(NCCN1CCC2(CC1)C(=O)NCN2c1cccc(F)c1)c1ccc(F)nc1 | 85.7% |
| O=C(NCCN1CCC2(CC1)C(=O)NCN2c1ccccc1)c1cc(-c2ccccc2)no1 | 88.3% |
| O=C(NCCN1CCC2(CC1)C(=O)NCN2c1ccccc1)c1cccnn1 | 88.2% |
| CC1(C)C(C(=O)NCCN2CCC3(CC2)C(=O)NCN3c2ccccc2)C1(C)C | 122% |
| CN(CCN1CCC2(CC1)C(=O)NCN2c1ccccc1)C(=O)c1ccc2ccccc2c1 | 95.2% |
| O=C(c1ccc(F)c(F)c1)N(CCN1CCC2(CC1)C(=O)NCN2c1cccc(F)c1)C(=O)c1ccc(F)c(F)c1 | 106% |
| O=C(NCCN1CCC2(CC1)C(=O)NCN2c1ccc(F)c(F)c1)c1cc2cc(F)ccc2[nH]1 | 10.4% (active) |
| C[C@@H](CN1CCC2(CC1)C(=O)NCN2c1ccc(F)c(F)c1)NC(=O)c1cnc2ccccc2c1 | 7.28% (active) |
| O=C(Cc1cccs1)NCCN1CCC2(CC1)C(=O)NCN2c1cccc(F)c1 | 77.8% |
| Cc1ccc(C(=O)NCCN2CCC3(CC2)C(=O)NCN3c2ccccc2)c(O)c1 | 85% |
| O=C(NCCN1CCC2(CC1)C(=O)NCN2c1cccc(Cl)c1)c1cnc2ccccc2c1 | 45.2% (active) |
| O=C(N[C@@H](Cc1ccccc1)CN1CCC2(CC1)C(=O)NCN2c1ccccc1)c1ccc(F)c(F)c1 | 102% |
| CCOC(=O)CCN1CCC2(CC1)C(=O)NCN2c1ccccc1 | 91.6% |

| SMILES | remaining activity |
| --- | --- |
| CCCCOc1ccc(C(=O)NCCN2CCC3(CC2)C(=O)NCN3c2cccc(F)c2)cc1 | 95.2% |
| O=C(CCN1CCC2(CC1)C(=O)NCN2c1ccccc1)Nc1cnc2ccccc2c1 | 104% |
| O=C(NCCN1CCC2(CC1)C(=O)NCN2c1ccc(Br)cc1)c1cc2cc(F)ccc2[nH]1 | 23.7% (active) |
| O=C(NCCN1CCC2(CC1)C(=O)NCN2c1ccccc1)c1cccc(F)n1 | 63.2% |
| O=C(NCCN1CCC2(CC1)C(=O)NCN2c1ccccc1)c1cc2ccccc2s1 | 10.3% (active) |
| O=C(c1ccc(F)c(F)c1)N1CCCC1CN1CCC(n2c(=O)[nH]c3ccccc32)CC1 (stereo unspecified) | 124% and 114% |
| O=C(NCCN1CCC2(CC1)C(=O)N(Cc1ccccc1)c1ccccc12)c1ccc2ccccc2c1 | 70.6% |
| COc1cc(OC)cc(C(=O)NCCN2CCC3(CC2)C(=O)NCN3c2cccc(F)c2)c1 | 84.7% |
| O=C(NCCN1CCC2(CC1)C(=O)NCN2c1ccc(Br)cc1)c1ccc(F)cc1 | 73.2% |
| O=C(NCCN1CCC2(CC1)C(=O)NCN2c1ccccc1)c1ccc2c(c1)C(=O)OC2=O | 93.5% |
| O=C(NCCN1CCC2(CC1)C(=O)NCN2c1ccc(Br)cc1)c1cnc2ccccc2c1 | 48.6% (active) |
| Cc1cccc(C(=O)NCCN2CCC3(CC2)C(=O)NCN3c2ccccc2)n1 | 89% |
| O=C(CCc1ccc(F)cc1)NCCN1CCC2(CC1)C(=O)NCN2c1ccccc1 | 102% |
| CC(C)(C)C(=O)NCCN1CCC2(CC1)C(=O)NCN2c1cccc(F)c1 | 74.9% |
| O=C(NCCN1CCC2(CC1)C(=O)NCN2c1ccccc1)c1ccc2cc(F)ccc2c1 | 68.8% |
| O=C(NCCN1CCC2(CC1)C(=O)NCN2c1ccccc1)c1ccc(F)cc1O | 82.6% |
| O=C(NCCN1CCC2(CC1)C(=O)NCN2c1ccc(F)c(F)c1)c1cnc2ccccc2c1 | 26.1% (active) |
| O=C(NCCN1CCC2(CC1)C(=O)NCN2c1ccc(F)cc1)c1ccc2ccccc2c1 | 34.3% (active) |
